TDP1 cell noCPT – qHTS for Inhibitors of human tyrosyl-DNA phosphodiesterase 1 (TDP1): qHTS in cells in absence of CPT. DT40 Tdp1-/- hTDP1 cells, no CPT, ATP luminescence, 48 h. Potency, µM (top dose mostly 46.2 µM), for inactives: at the highest dose activity change, negative = growth inhibition, actives largely listed as inhibitors. hit rate 15% among 420,000; also: potency is read from the fitted curve at half-maximal effect; % is scaled to controls: 0 for no effect and ±100 for the full control effect; nearly all actives have a fitted effect of over 55% in size
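Camptothecin absent (DMSO only). Human TDP1-complemented DT40 knockout cells, 400 cells/well, 37 °C for minimum 48 hr; ATP measured via CellTiter-Glo, 30 min dark incubation, luminescence.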
TDP1 cell CPT – DT40-hTDP1 cell growth loss with CPT. hit rate 12% among 420,000. Potency, µM (highest dose often 46.2 µM), for the others: at the highest dose activity change, negative = growth inhibition, usual class: inhibitors. chicken DT40 Tdp1-/-;hTDP1 cells + 20 nM CPT, ATP luminescence, 48 h; also: potency is read from the fitted curve at half-maximal effect; % is scaled to controls: 0 for no effect and ±100 for the full control effect; nearly all actives have a fitted effect of over 55% in size
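Chicken DT40 Tdp1-/- cells complemented with human TDP1, 400 cells/well, exposed to compounds plus 20 nM camptothecin for at least 48 h at 37 C; viability read as ATP content by CellTiter-Glo luminescence.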
BCR signal inh – inhibitors of chronic active B-cell receptor signaling. ABC-DLBCL IkBa-CBG/CBR reporter, luminescence ratio, 4 h. Potency, µM (doses to about 46.1 µM), for inactives: top-dose activity change, negative = inhibition, hits mostly inhibitors. hit rate 0.05% among 340,000. AID 493014; active = well fitted inhibition curve with a large enough effect in the signal ratio, with a control signal flat, not every such curve was filed as active; inconclusive = small, poorly fitted or top-dose-only effect, or effect the other way, or a change in a side signal; the % refers to the signal ratio;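 also: potency is read from the fitted curve at half-maximal effect; plate controls were basal doxycycline-induced cells for no effect and cells given 10 µM MG132 for full effect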
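Concentration-response series (up to 46 uM) were applied to TMD8 dual-reporter cells for 4 h at 37C with doxycycline. Green/red ratio, after filter-overlap correction, defined %Activity; red signal alone was normalised to basal cells and zero luminescence.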
IL1B secr inh – inhibitors of inflammasome signaling (IL-1 beta secretion) | THP-1 LPS/ATP IL-1B secretion, AlphaLISA, 16 h; active compounds read low | activity change, % at 57.5 µM | hit rate 4.7% among 360,000 | AID 743279; in the data active = activity change below about -50%; inconclusive = mostly about -30% to -49%; also: % is scaled to controls: 0 for no effect and ±100 for the full control effect
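THP-1 cells pretreated 1 hr with compounds (up to 57.5 uM final), then stimulated with LPS (250 ng/mL final) plus ATP (1.25 mM final); secreted IL-1B measured by AlphaLISA after 16 hr, decreased signal indicating inhibition.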
MCF10A rereplic – inducers of DNA re-replication in MCF 10A breast cells | MCF 10A DNA re-replication, Hoechst nuclear intensity, 48 h | Potency, µM (series often up to 46.1 µM), for the others: top-dose activity, positive = re-replication, most hits filed as activators | hit rate 2.9% among 350,000; also: potency is read from the fitted curve at half-maximal effect; % of control where 0% means no effect; nearly all actives have a fitted effect of over 50% in size
SW480 rereplic – induces DNA re-replication in SW480 colon adenocarcinoma cells. SW480 DNA re-replication, Hoechst DNA content imaging, 48 h. Potency, µM (doses to about 46.1 µM), for inactives: at the highest dose re-replication activation, most hits filed as activators. hit rate 1.8% among 340,000. AID 624297; also: potency is read from the fitted curve at half-maximal effect; % of control where 0% means no effect; nearly all actives have a fitted effect of over 55% in size
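250 cells/well; 23 nL cpd via pin tool; 48 hr, 37 C, 5% CO2; Hoechst 40 min; imager read of total nuclear intensity, ex 405/em 500-530 nm.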
An asterisk follows results filed as active; i = inactive; ? = inconclusive; . = no result shown; ! = not active in a repeat; [ ] = another dose, or the depositor's remark. A selection: hits, their analogues and other compounds. The true share with any hit is near 19%. Unless noted, calls follow the shape of the dose curve; as a rule, active = well fitted curve in the direction sought with a large enough effect; inconclusive = small, poorly fitted or top-dose-only effect, or another doubt; inactive = no such curve, though single readings can be large; an effect the other way counts as inactive or inconclusive.

SMILES | TDP1 cell noCPT | TDP1 cell CPT | BCR signal inh | IL1B secr inh | MCF10A rereplic | SW480 rereplic
CCOc1ccccc1NC(=O)COC(=O)COc1c(Cl)cc(Cl)c2ccc(C)nc12 | 0% | -17% | . | 15 | -3% | -6%
Cc1ccccc1NC(=O)/C=C/c1ccc([N+](=O)[O-])s1 | 0.82µM* | 0.92µM* | ? | -102* | 1.6µM* | 0.16µM*
Cc1cc(C)cc(NC(=O)c2ccc3c(O)c(S(=O)(=O)c4ccccc4)c(=O)[nH]c3c2)c1 | 18% | 12% | . | . | . | .
Cc1ccccc1NC(=O)Cn1nc(-c2ccccc2)nc(Cc2ccccc2)c1=O | -26% | 10% | -2% | . | . | .
CN(C)C(CNC(=O)c1ccc(Cl)c(S(=O)(=O)N2CCCCCC2)c1)c1ccccc1 (centres undefined) | ? | ? | 5% | -59* | -6% | ?
CCNC(=O)c1sc(-c2ccccc2)nc1C | -9% | -17% | ? | 31 | -1% | -4%
c1ccc(-c2csc3ncnc(NCCCN4CCOCC4)c23)cc1 | 13µM* | 12µM* | 1% | -16 | 0% | -3%
COC(=O)/C(C#N)=C1/SC=C(C)N1c1ccccc1 | -12% | -7% | 0% | 26 | -3% | -1%
Cc1cc(C)c2c(=O)n3c(nc2c1)C(CC(C)C)NC(=O)c1cccnc1-3 (centres undefined) | 23µM* | ? | . | -3 | . | .
CN(C)CCn1cnc2c(c1=N)C(c1ccccc1)c1ccc3ccccc3c1O2 (centres undefined) | ? | 18µM* | 4% | -57* | ? | -2%
CCS(=O)(=O)Nc1ccc(C2=NN(C(=O)c3ccco3)C(c3cccs3)C2)cc1 (centres undefined) | ? | ? | ? | i | ? | -5%
CCN(CC)c1nc(N2CCN(CCO)CC2)nc2ccccc12 | ? | 10% | -6% | -7 | 16% | 17%
CCN(CC)C(=N)/C(C#N)=N/Nc1ccc(C)cc1 | -29% | 10% | 1% | -54* | ? | -10%
Cc1ccccc1NC(=O)COC(=O)c1ccccc1OCC(=O)Nc1ccc(Br)cc1 | 5% | -4% | . | . | . | .
Cc1cc(=O)[nH]c2nnc(SCc3c(F)cccc3Cl)n12 | -5% | -32% | ? | . | . | .
CC1=CCC2COC(c3ccc[n+](Cc4ccccc4)c3)C1C2 (centres undefined) | 2.9µM* | 3.7µM* | 1% | -7 | -4% | ?
COc1cccc(N2CCN(C(=O)c3cc4c(s3)CCCCC4)CC2)c1 | ? | ? | ? | 17 | 19% | -7%
OCc1cc(C(O)CNCCCCCCOCCCCc2ccccc2)ccc1O (centres undefined) | 13µM* | 19µM*! | ? | -25 | ? | ?
COc1ccc(/C=C2\SC(=S)N(CCC(=O)N3CCCCC3)C2=O)cc1 | ? | ? | ? | -6 | 6% | 5%
O=C(/C=C/c1ccccc1)CCN1CCOCC1 | 1.5µM* | 0.92µM* | . | -84* | ? | 8.2µM*
Cc1ccc2c(c1)c(=O)c(C(=O)c1ccncc1)cn2CC(=O)Nc1ccccc1Cl | -1% | -26% | . | . | . | .
CC(NC(=O)COC(=O)CN1C(=O)c2ccccc2C1=O)c1ccccc1 (centres undefined) | 3% | -4% | 7% | 1 | -2% | -10%
CC1CCCN(S(=O)(=O)c2ccc(NC(=O)c3nc(SC(C)C)ncc3Cl)cc2)C1 (centres undefined) | 13µM* | 8.2µM* | . | . | . | .
Fc1ccc(Nc2nc3nonc3nc2Nc2cccc(C(F)(F)F)c2)cc1 | 0.16µM* | 0.33µM* | . | . | . | .
O=C(Nc1cccnc1Cl)c1cc([N+](=O)[O-])ccc1Cl | ? | ? | ? | -63* | ? | ?
SMILES | TDP1 cell noCPT | TDP1 cell CPT | BCR signal inh | IL1B secr inh | MCF10A rereplic | SW480 rereplic
CNC[C@H]1OCc2ccccc2-c2ccccc2C(=O)N([C@@H](C)CO)C[C@H]1C | -6% | 5% | . | 9 | . | .
COc1cc(-c2c(NC(=O)c3ccco3)oc3ccccc3c2=O)cc(OC)c1OC | 22% | 5% | 0% | 1 | -1% | 0%
O=[N+]([O-])c1cccc(S(=O)(=O)NCCCn2ccnc2)c1 | -18% | -3% | 1% | -3 | ? | 1%[9.22 µM]
CCCNC(=O)C1(S(=O)(=O)c2ccccc2)CC=CC1 | -10% | -9% | -14% | 17 | -8% | 5%
O=[N+]([O-])c1ccc2cn(C3OC(CO)C(O)C3O)nc2c1 (centres undefined) | ? | ? | . | -2 | . | .
Nc1nc(N)c2cc(S(=O)(=O)c3ccc4ccccc4c3)ccc2n1 | 1.8µM* | ? | . | 8 | . | .
Nc1ncc(S(=O)(=O)NCc2ccc(Cl)cc2)cn1 | -24% | -13% | . | . | . | .
CCN1C(=O)[C@H]2[C@@H](c3ccc(-c4ccc(OC)cc4)cc3)N3CCCC[C@@]3(C(=O)OC)[C@H]2C1=O | 16µM* | ? | 6% | ? | 6% | 7%
CCOc1ccc(CNC(=O)C2CCN(C(=O)c3sccc3-n3cccc3)CC2)cc1 | -24% | 7% | . | . | . | .
COc1ccc(S(=O)(=O)N2CCCOC2CNC(=O)C(=O)NCCc2ccco2)cc1 (centres undefined) | -8% | -1% | -1% | -14 | -2% | 3%
CCCCCCCCCCCCN1[C@@H](CC(=O)OC)c2cc(F)cc(F)c2S1(=O)=O | 18µM* | ? | . | 18 | ? | 0%
O=C(NCCCc1nc2ccccc2n1Cc1ccc(Cl)cc1)c1ccco1 | 16µM* | ? | . | . | . | .
COc1ccc(CN(CCC(c2ccccc2)c2ccco2)C(=O)c2ccco2)cc1 (centres undefined) | ? | ? | ? | -22 | ? | -4%
Cc1ccc(Nc2nc(C)cc(C)c2C#N)c(C)c1 | -6% | ? | . | 34 | . | .
C#Cc1ccc([C@@H]2C=C(C(=O)N3CCN(Cc4ccccc4)CC3)O[C@H](OCC)[C@H]2CCCO)cc1 | 23µM* | ? | -4% | -20 | ? | ?
CCCN1C(=O)c2[nH]nc(-c3ccccc3O)c2C1c1ccc(OCc2ccccc2)c(OC)c1 (centres undefined) | 16µM* | 16µM* | . | . | . | .
